Data on 20 compounds can be found in PubChem BioAssay AID485294 (National Center for Advancing Translational Sciences (NCATS), 2010).

Screen size: about 370,000 compounds; about 150 (0.041%) were called active. About 14% were inconclusive and are not listed. The call rests on the fitted dose curve; in most records, active means well fitted inhibition curve with a large enough effect; inconclusive means small, poorly fitted or top-dose-only effect; inactive means flat fitted curve, though single readings scatter. The list comes from a sample in which actives are over-represented; it also holds similar structures and randomly drawn compounds. A call without a number means that no potency is given here.
Potency means the concentration at half of the fitted maximal effect.

For the assay, the target named is Beta-lactamase (Escherichia coli (strain K12)) (UniProt P00811). Nature of the assay: qHTS Inhibitors of AmpC Beta-Lactamase (assay with detergent). Further: nearly all actives have a fitted effect of over 25% in size. The note with it: AmpC hydrolysis of nitrocefin, absorbance 480 nm, 0.01% Triton; series mostly up to 114 µM. The method, then: NIH Molecular Libraries Probe Production Network [MLPCN] NIH Chemical Genomics Center [NCGC] Assay Provider: Professor Brian Shoichet, UCSF Assay Overview: This aggregation profiling approach exploits the sensitivity of aggregate formation to detergent. Inhibition of b-lactamase is measured in the presence and absence of 0.01% Triton X-100. This particular assay had the prescence of 0.01% Triton X-100. See Pubchem assay "Promiscuous and Specific Inhibitors of AmpC Beta-Lactamase (assay without detergent)" for related screen. Compounds that inhibit only in the absence of detergent are considered likely promiscuous aggregators. A screen of 1,030 compounds was performed in Brian Shoichet's lab in 96-well format. AmpC activity was measured by following the absorbance at 480 nm. Nitrocefin is a chromogenic substrate: while nitrocefin is yellow (lmax 390 nm), the product of its hydrolysis is red (lmax 486 nm, 17,000 M-1). AmpC beta lactamase was provided by Shoichet Lab, UCSF.
Sequence of Beta-lactamase (Escherichia coli (strain K12)) (P00811 whole entry, looked up): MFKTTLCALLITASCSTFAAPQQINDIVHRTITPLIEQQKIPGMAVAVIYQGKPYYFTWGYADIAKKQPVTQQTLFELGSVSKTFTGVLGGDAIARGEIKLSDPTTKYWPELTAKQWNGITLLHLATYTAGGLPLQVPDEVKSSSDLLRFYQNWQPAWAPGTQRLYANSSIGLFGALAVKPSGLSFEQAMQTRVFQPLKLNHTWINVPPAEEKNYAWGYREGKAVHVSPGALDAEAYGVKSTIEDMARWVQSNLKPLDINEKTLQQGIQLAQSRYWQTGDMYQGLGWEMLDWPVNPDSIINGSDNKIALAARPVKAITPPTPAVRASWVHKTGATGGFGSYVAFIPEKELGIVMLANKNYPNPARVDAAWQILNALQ
Buffer: 20 mM phosphate buffer, pH 7.0 Triton X-100: No Detergent screen: 0.0001%, Detergent screen: 0.01%. Reagents/Controls: Buffer in columns 3 and 4 as negative control (no enzyme). 5.3 nM AmpC in columns 1, 2, 5-48. Titration of UCSF compound 9 control (from 10 mM, then 1:2) pin-transferred to column 2. Column 1 is neutral (100% activity). Assay Steps: Six uL of reagents were dispensed to 1536-well Greiner black clear bottom plates. Compounds and controls (23 nL) were transferred via Kalypsys PinTool. The plates were incubated for 15 min at room temperature, and then 2 uL of 800 uM solution of nitrocefin was added to start the reaction. The plates were immediately transferred to and read every 20 seconds for 4 min on ViewLux (Perkin-Elmer) High-throughput CCD imager using 480 nm absorbance protocol. During dispense, reagent bottles were kept submerged into 4 deg C water bath. Keywords: NIH Roadmap, MLSCN, MLI, MLSMR, qHTS, NCGC, AmpC Beta-Lactamase, Aggregation
A general note: In qHTS, concentration-response curves come from the screen itself.
`CNc1ccc(-c2nc(-c3ccco3)no2)cc1[N+](=O)[O-]`: the Potency result was “inactive”.

For `O=c1cc2nc(-c3ccccc3)nc(SCCOc3ccc(Cl)cc3)n2[nH]1`, the Potency entry is “inactive”.

Regarding `CCCN(C(=O)Cn1cc(S(=O)(=O)N2CCN(c3ccccc3F)CC2)c2ccccc2c1=O)c1cccc(C)c1`, the Potency entry was “inactive”.

Turning to `CC(=O)c1cccc(NC(=O)CSc2nc3c(c(=O)[nH]2)CCC3)c1`, the Potency result was “inactive”.

In the case of `CC(C)(C)c1ccc(S(=O)(=O)N2CCN(C(=O)c3cc(-c4ccc(Br)cc4)n[nH]3)CC2)cc1`, the Potency result is “inactive”.

On to `Cc1c(NC(=O)Nc2ccc(F)c(Cl)c2)c(=O)n(-c2ccccc2)n1C`, for which the Potency entry was “inactive”.

Regarding `Cc1nn(Cc2ccc(F)cc2)c(C)c1NC(=O)c1cc(CC(C)C)on1`, the Potency result is “inactive”.

For `CC(C)c1cc(CN2CCOCC2)cc(C(C)C)c1O`, the Potency result was “inactive”.

On to `CC1CCCN(Cc2c(O)ccc3c(=O)c(Oc4ccc(C(C)(C)C)cc4)c(C(F)(F)F)oc23)C1` (stereo not given), for which the Potency result was “inactive”.

Regarding `Cc1ccc(C)c(NC(=O)C2CCCN(S(=O)(=O)c3cn(C)cn3)C2)c1` (stereo not given), the Potency result is “inactive”.

Regarding `Cc1ccc(-n2c3nc(=O)[nH]c(=O)c-3cc3c(Cl)cccc32)cc1`, the Potency result was “inactive”.

Regarding `O=C(Cn1c(-c2cccs2)cc2ccccc21)NCCc1ccc(Cl)cc1`, the Potency entry was “inactive”.

As to `CCCN(CCC)CCNC(=O)c1ccc2c(c1)NC(=O)C(CS(=O)(=O)Cc1cccc(Br)c1)N2` (stereo not given), the Potency result was “inactive”.

Turning to `COc1ccccc1-c1cc2nc(C)c(CCC(=O)NC3CCCCC3)c(C)n2n1`, the Potency result is “inactive”.

As to `CCCNc1ncnc2c1c(-c1ccccc1)cn2-c1ccc(OCC)cc1`, the Potency result is “inactive”.

As to `COc1ccc(/C=C/c2nc(C#N)c(NCc3ccc(F)cc3)o2)cc1OC`, the Potency result was “inactive”.

As for `COc1ccc(C(=O)ON=C2c3ccccc3-c3ccccc32)cc1OC`, the Potency result is “inactive”.

With `O=C1OC(OC(=O)c2ccccc2Br)C(N2CCOCC2)=C1Cl` (stereo not given), the Potency was 10 µM (active).

Consider `CCn1cc(C(=O)N2CCN(c3cc(C)ccc3C)CC2)c(=O)c2cc(S(=O)(=O)N(C)C3CCCCC3)ccc21`, for which the Potency entry was “inactive”.

Turning to `CC(C)C(=O)NC(=S)Nc1ccccc1F`, the Potency result was “inactive”.
